The record followed here is PubChem BioAssay (Tox21).

Molecules are shown by their SMILES. Where “and” joins values, the source holds several entries; their conditions need not be identical. Identical values can stand only once. Inconclusive results are not listed. Where a call stands in place of a potency, no number is given. Where a structure was tested more than once in an assay, its records may differ in their call. Calls of active or inactive are those of the source. Calls follow the shape of the dose curve; as a rule, active = well fitted cell-killing curve with a large enough effect in the repeat runs; inconclusive = weak or mixed curves, or effect the other way; inactive = no such curve, though single readings can be large or run the other way.
Potency is read from the fitted curve at half-maximal effect.

This assay can be described thus: qHTS assay to identify small molecule agonists of the estrogen receptor alpha (ER-alpha) signaling pathway in the presence of an antagonist - cell viability counter screen (AID 1259386).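 Also: cells exposed to compounds for 22 h at 37 °C before the viability read; nearly all actives have a fitted effect of over 30% in size.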 The following applies: VM7Luc4E2 viability, CellTiter-Fluor fluorescence, 22 h; series mostly up to 92.4 µM; activity change, negative = cytotoxicity: at the top concentration. In outline: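 Cell viability in VM7Luc4E2 cells (endogenous full-length ER-alpha) measured by CellTiter-Fluor fluorescence in the same wells as the luciferase screen. Cells pre-cultured 5 days in charcoal-stripped serum, then treated 22 h with compounds at 15 concentrations plus 10.0nM ICI-182,780.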
As to `O=Cc1ccccc1C=O`, the Potency result was “inactive”.
As for `C=C[C@@]1(C)CC(=O)[C@]2(O)[C@@]3(C)[C@@H](O)CCC(C)(C)[C@@H]3[C@H](O)[C@H](OC(C)=O)[C@@]2(C)O1`, the Potency entry was “inactive”.
With `C[C@]12CC[C@@H]3c4ccc(O)cc4CC[C@H]3[C@@H]1CC[C@@H]2O`, the “activity change, negative = cytotoxicity” value is -2.1% (inactive).
As to `OC[C@@H](O)[C@@H](O[C@@H]1O[C@H](CO)[C@H](O)[C@H](O)[C@H]1O)[C@H](O)[C@@H](O)CO`, the Potency result is “inactive”.
Same read-out and setting: the result for `NCCN` reads “inactive”; that for `O=C1OC2(c3ccccc31)c1cc(I)c(O)c(I)c1Oc1c2cc(I)c(O)c1I`, 13.3 µM (active) [middle of 4 runs].
Take `CC(=O)O[C@]1(C(C)=O)CC[C@H]2[C@@H]3C=C(Cl)C4=CC(=O)CC[C@]4(C)[C@H]3CC[C@@]21C`: the Potency result is “inactive”.
On to `O=C(CCCN1CCC(O)(c2ccc(Cl)cc2)CC1)c1ccc(F)cc1`, for which the Potency entry is “inactive”.
`O=C(O)CCCCCCCCCCCC(=O)O`: the Potency result is “inactive”.
`Cc1ccc(C(C)(C)C)c(O)c1`: the Potency entry was “inactive”.
In the case of `C=C[C@H]1CN2CC[C@H]1C[C@H]2[C@H](O)c1ccnc2ccc(OC)cc12`, the “activity change, negative = cytotoxicity” value was -9.68% [at 42.5 µM] (inactive).
As for `C=C[C@H]1CN2CC[C@H]1C[C@@H]2[C@@H](O)c1ccnc2ccc(OC)cc12`, the “activity change, negative = cytotoxicity” value is -4.4% [at 42.5 µM] (inactive).
With `CC(C)(C)c1cccc(C(C)(C)C)c1O`, the Potency entry is “inactive”.
With `CCC/C=C/C=O`, the Potency entry is “inactive”.
On to `OC[C@H]1O[C@@H]2O[C@H]3[C@H](O)[C@@H](O)[C@@H](O[C@H]4[C@H](O)[C@@H](O)[C@@H](O[C@H]5[C@H](O)[C@@H](O)[C@@H](O[C@H]6[C@H](O)[C@@H](O)[C@@H](O[C@H]7[C@H](O)[C@@H](O)[C@@H](O[C@H]1[C@H](O)[C@H]2O)O[C@@H]7CO)O[C@@H]6CO)O[C@@H]5CO)O[C@@H]4CO)O[C@@H]3CO`, for which the Potency entry was “inactive”.
In the case of `CN(C)CCCN1c2ccccc2Sc2ccc(Cl)cc21`, the Potency result is “inactive”.
In the case of `Cc1ccc(C)c(O)c1`, the Potency entry is “inactive”.
Consider `COC(=O)CC(=O)OC`, for which the Potency result is “inactive”.
For `Nc1ccc(O)c(N)c1`, the Potency is 60.7 µM (active) and 54.5 µM (active).
With `NCCS(=O)(=O)O`, the Potency is 25.3 µM (active) and inactive.
Take `C[C@]12CC[C@@H]3c4ccc(O)cc4CC[C@H]3[C@@H]1CC[C@H]2O`: the Potency result was “inactive”.
For the compound `c1ccc2ncccc2c1`, the Potency entry is “inactive”.
Consider `O=C(O)c1cc(=O)[nH]c(=O)[nH]1`, for which the Potency entry is “inactive”.
Consider `COCCOCCOCCO`, for which the Potency entry is “inactive”.
For the compound `CCCCCCCC/C=C\CCCCCCCC(=O)O`, the “activity change, negative = cytotoxicity” value is 1.5% (inactive).
As for `COc1cc([C@H]2Oc3cc([C@H]4Oc5cc(O)cc(O)c5C(=O)[C@@H]4O)ccc3O[C@@H]2CO)ccc1O`, the Potency result is “inactive”.
Consider `C=CCCCCCCCCCC`, for which the Potency result was “inactive”.
Turning to `CC/C=C\C/C=C\C/C=C\CCCCCCCC(=O)O`, the Potency entry is “inactive”.
On to `CCC(=O)O[C@H]1[C@H](O[C@@H]2[C@@H](C)[C@H](O[C@H]3C[C@@](C)(OC)[C@@H](O)[C@H](C)O3)[C@@H](C)C(=O)O[C@H](CC)[C@@](C)(O)[C@H](O)[C@@H](C)C(=O)[C@H](C)C[C@@]2(C)O)O[C@H](C)C[C@@H]1N(C)C`, for which the Potency was 32.2 µM (active) and inactive.
As for `[O-]/[N+](=N\O)c1ccccc1`, the Potency entry was “inactive”.
For the compound `Cc1cccc(Nc2ccccc2C(=O)O)c1C`, the Potency result is “inactive”.
Regarding `CC1(C)NC(=O)N(c2ccc([N+](=O)[O-])c(C(F)(F)F)c2)C1=O`, the “activity change, negative = cytotoxicity” value was -9.96% [at 42.5 µM] (inactive).
Take `CC(=O)OC(C)C`: the Potency result was “inactive”.
On to `COC(=O)c1ccc(C)cc1`, for which the Potency entry is “inactive”.
In the case of `CCCCCCCCCCC(CO)CCCCCCCC` (configuration not stated), the Potency result was “inactive”.
As for `CC(=O)O[C@]1(C(C)=O)CC[C@H]2[C@@H]3C=C(C)C4=CC(=O)CC[C@]4(C)[C@H]3CC[C@@]21C`, the Potency result is “inactive”.
On the same count and under the same terms, the result for `Oc1c(Cl)ccc(Cl)c1Cl` reads “inactive”.
